In ChEMBL document CHEMBL4513216, “Probing the Open Global Health Chemical Diversity Library for Multistage-Active Starting Points for Next-Generation Antimalarials” (ACS Infect Dis, 2020) one finds INHIBITION data, which are given here for 105 compounds.

Screen size: about 68,000 compounds; about 2,700 (4%) showed an effect of 50% or more. Many of the other results were omitted from the sample, so strong results are more common in it than they were.

The assay relates to Plasmodium berghei. Description: Screen against P. berghei liver stage (PbLuc), transformed with Luciferase, at 2uM. It counts as functional, HepG2. Particulars: tested at 2 uM.
In the case of `Cc1noc(C)c1CN1CCC2(CC1)NC(=O)CC2c1ccncc1` (stereo not given), the INHIBITION is on record as -12.36%. `CCC(CCN)n1ccc(C(F)(F)F)n1` (stereo not given): the INHIBITION is given as -31.71%. Regarding `CC(C)(C)c1cnc(CNc2cccc(Cn3cnnc3)c2)o1`, the INHIBITION came out at -3.4%. The same measure for `CCOc1ccc(Cl)cc1C1CCCN1` (stereo not given): -27.75%; for `Cc1nnc(N2CC[C@H]3C[C@@H](C(=O)NC4CCCC4)O[C@H]3C2)s1`: -21.74%. For `Cc1ccc(-c2cc(N)c(=O)n(CC(=O)NCC3CC3)n2)s1`, the INHIBITION came out at 36.17%. In the case of `CCc1sc(-c2nnc(CNCCn3cc(C)cn3)o2)cc1C`, the INHIBITION stood at 53.03%. As for `Cc1ccc(-c2nnc(CN3CCOC(Cn4cncn4)C3)o2)cc1` (stereo not given), the INHIBITION amounted to 51.46%. The result for `CCN1C[C@@H]2[C@@H](OC)CCN(S(=O)(=O)c3ccccc3F)[C@@H]2C1` reads -22.38%; that for `CN(C)C(=O)c1ccc(NCCNc2ccc3ccccc3n2)nc1`, -37.09%.

As for `COc1cccc(Cn2cc(N3C(=O)[C@H]4CCCC[C@H]4C3=O)cn2)c1`, the INHIBITION stood at -3.8%.

For `Cc1cc(C)nc(N2CCC(NCCSc3nnnn3C)CC2)n1`, the INHIBITION came to -25.72%. The result for `NC(=O)CCSc1ccccc1NCc1ccc(Cl)s1` reads 22.75%; that for `CC1CN(CC(=O)NCCc2ccncc2)Cc2ccccc2O1` (stereo not given), 11.9%. The result for `Cc1noc(C)c1CCC(=O)N1CCN(CCn2cncn2)CC1` reads 33.75%; that for `O=C(CC1CCCO1)NCc1ccccc1Cn1cncn1` (stereo not given), 8.37%. The result for `CCOCCC(=O)N1CCCCC1CCn1cccn1` (stereo not given) reads 30.25%.

Regarding `Cc1cc(NC(=O)NC2CCCc3c2cnn3CCO)n(C)n1` (stereo not given), the INHIBITION is recorded as 32.55%. The same measure for `CN(CC(=O)N1CCC(N(C)c2ccccc2)CC1)c1cnccn1`: -35.47%.

On to `Cc1nn(C)c2cn(C(C)C(=O)NCc3ccncc3)nc12` (stereo not given), for which the INHIBITION is 22.13%. The result for `O=C(N1CCOCC1)[C@@]12CCO[C@@H]1CCN(CC1CCCC1)C2` reads -55.42%; that for `CCCN1CCCn2nc(CNS(=O)(=O)c3cccc(F)c3)cc2C1`, 39.28%.

In the case of `Cc1[nH]c2ccc(CNc3cc(C(=O)NC(C)C)ccn3)cc2c1C`, the INHIBITION is 15.46%. The same measure for `CNC(=O)c1cccc(CCNc2ncc(Br)cn2)c1`: 12.41%; for `CN(C)c1ncccc1N(C)C(=O)Cn1cc(-c2ccccc2)nn1`: -34.37%; for `O=C(C1CCOCC1)N1CCN(CC2CC2)c2ncccc2C1`: 51.27%. In the case of `Cc1nc(-c2cc(F)c3c(c2)CC(CN)O3)c[nH]1` (stereo not given), the INHIBITION is 33.9%. The result for `CN(Cc1ccco1)C(=O)Nc1cc(C(F)(F)F)c[nH]c1=O` reads 19.35%; that for `COc1c(CNC2CCCOc3ccccc32)c(C)nn1C` (stereo not given), -18.88%; that for `CCC(C)n1cnc(S(=O)(=O)N(C)c2cccnc2N(C)C)c1` (stereo not given), 11.9%. The same measure for `Cc1ccc(CN2CCCn3c(nc(Cn4ccnc4)cc3=O)C2)o1`: 33.97%; for `O=C1CC[C@@H](C(=O)N2CCc3[nH]nc(COc4cccc(Cl)c4)c3C2)N1`: 51.85%. The same measure for `CNc1cccc(C2CCCN(C(=O)c3ccn(C)n3)C2)n1` (stereo not given): 15.64%. Regarding `O=C(O)CSc1nnc(-c2ccn[nH]2)n1-c1ccccc1C(F)(F)F`, the INHIBITION is on record as -43.98%.

Regarding `CC(C)Cn1cnc2ccc(NC(=O)CCCn3cccn3)cc2c1=O`, the INHIBITION is 16.03%. The same measure for `COCCN1CCc2ncnc(-c3ccccc3)c2CC1`: 39.44%; for `COc1cccc(-n2nnc(C(=O)N3CCCCCC3)c2C)c1`: 30.05%; for `CN1CCN(C(=O)C2CCCN(c3cccnn3)C2)CC1` (stereo not given): 59.49%. For `Cc1csc2ncc(-c3ccnc(N4CCN(C)CC4)n3)c(=O)n12`, the INHIBITION is recorded as -23.11%. The same measure for `CS(=O)(=O)Cc1ccc(CNC(=O)N2CCC(C(N)=O)C2)cc1` (stereo not given): 31%; for `CCN(Cc1ccncc1)CC1(O)CCN(C(=O)c2cccc(C)c2)C1` (stereo not given): 45.73%. The same measure for `COc1ccccc1C(=O)Nc1cc(CC(C)C)nn1C`: 56.02%. The same measure for `Cc1cc(C(=O)NCCc2cn3nc(C)sc3n2)c(C)o1`: 55.66%; for `COc1cccc(C(=O)N(C)C(C)c2c(C)n[nH]c2C)c1OC` (stereo not given): 50.63%; for `Cc1ccc(C)c(OC(C)C(=O)NCc2cccnc2)c1` (stereo not given): 50.98%. Regarding `Fc1ccc(-c2c[nH]c([C@@H]3COCCN3)n2)cc1`, the INHIBITION is 32.59%. As for `COc1cccc(-c2n[nH]cc2C(=O)NC(C)c2nc(C(C)C)no2)c1` (stereo not given), the INHIBITION was 33.9%. The same measure for `CSc1ccccc1NC(=O)C1CSc2ncc(C)c(=O)n2C1` (stereo not given): -35.92%.

As to `COC(=O)c1ccc(NC(C)c2ccc3c(c2)CCC(=O)N3)nn1` (stereo not given), the INHIBITION is listed as 34.22%. Take `O=C(c1cncc(NCC2COc3ccccc3C2)n1)N1CCCC1` (stereo not given): the INHIBITION was determined as 50.3%.

For `Cc1noc(CNC2CCCN(Cc3noc(C4CC4)n3)C2)n1` (stereo not given), the INHIBITION is recorded as 10.53%.

For `O=C(c1cnccn1)N1CC[C@H]2[C@H]1CCN2S(=O)(=O)C1CC1`, the INHIBITION is given as -17.44%. With `CC(O)c1cccc(OCc2ccon2)c1` (stereo not given), the INHIBITION is 46.28%. The same measure for `Cc1nn(C)cc1S(=O)(=O)N[C@@H]1CCC[C@@H](n2ccnc2)[C@@H]1O`: 45.48%; for `COc1ccccc1OCC(=O)N1C[C@@H]2CN(C)CCO[C@@H]2C1`: 32.04%; for `COCCC(=O)NCCn1nc(C2CCNC2)c2cccnc21` (stereo not given): 49.9%. For the compound `CCCC(=O)N1C[C@@H]2CCN(c3cnccn3)C[C@@H]2C1`, the INHIBITION was determined as 50.72%. In the case of `CCCN1CCC(Cc2noc(-c3cc4cccnc4nc3C)n2)CC1`, the INHIBITION was 38.91%. Regarding `Cc1nn(C(C)C)c(C)c1CN1CCN(C2CCCCC2)C(=O)C1`, the INHIBITION is recorded as -22.72%. For the compound `COc1cc2cc(C(=O)NCC(=O)O)n(C)c2c(OC)c1OC`, the INHIBITION was 16.47%. As to `CC(C)n1nc(Cn2cccc2)c2c1CN(Cc1ccoc1)C2`, the INHIBITION is 51.4%. As for `COc1c(CNCc2ccc(C(=O)N(C)C)cc2)c(C)nn1C`, the INHIBITION was -11.71%. For the compound `Cc1cc(C(=O)N2CCc3nc(C4CCCN4)ncc3C2)cs1` (stereo not given), the INHIBITION was 40.31%. The same measure for `CN(CC(F)(F)F)C(=O)CN1CCC(c2cc3ccccc3[nH]2)CC1`: -17.18%; for `CC(C)N1CCO[C@H]2CN(C(=O)c3ccsc3)C[C@H]21`: 65.32%. As for `CCc1cc(NC(=O)C2CCCN(C(=O)c3ccncc3)C2)[nH]n1` (stereo not given), the INHIBITION worked out at -7.81%. The same measure for `CS(=O)(=O)CCC(=O)NC1(c2cccc(C(F)(F)F)c2)CCC1`: 61%; for `COc1ccc(NC(=O)N2CCC(c3noc(C)n3)CC2)cc1C`: -30.88%.

For the compound `Cc1noc(-c2ccc(Oc3cccc(CN4CCCC4)c3F)nc2)n1`, the INHIBITION is reported as -9.95%. As for `O=C1NCCCCC1NC(=O)N1CCCc2ccccc21` (stereo not given), the INHIBITION is on record as 12.66%. The result for `COc1ccc(C[C@H]2CN(C(=O)CS(C)(=O)=O)CC[C@H]2OC)cc1` reads 39.18%.

As to `Cc1nc(N2CCOCC2)nc2c1CCN(C(=O)C1(C#N)CC1)CC2`, the INHIBITION came to -24.04%. The same measure for `CCn1cncc1CNc1ccc(-c2nc(CC(C)C)no2)cn1`: -15.11%; for `O=C(CO)N1CCCC2(CCC(=O)N(CC3CC3)C2)C1` (stereo not given): 62.38%; for `COc1nc2c(cc1C(=O)NCCCc1nnc(N)s1)CCC2`: 38.32%.

Regarding `CC(C)=CCN1CC2(CCN(Cc3ncc[nH]3)CC2)CC1=O`, the INHIBITION is given as 20.34%. Turning to `CN(Cc1ccccn1)C(C(=O)O)c1ccc2c(c1)OCO2` (stereo not given), the INHIBITION worked out at 13.86%. The result for `CNc1cc(C)nc(C2COCCN2CCc2ccccc2)n1` (stereo not given) reads -3.96%; that for `Cc1nn(C)c(N2CCOCC2)c1CNCc1ccc(CO)c(F)c1`, 63.05%.

Take `CC(=O)N1CCN(c2nc3c(cnn3C(C)(C)C)c(=O)[nH]2)CC1`: the INHIBITION was -12.08%.

Regarding `CC(C)(C)C(=O)NCCC(=O)N1CCC(Nc2cccnn2)CC1`, the INHIBITION is given as -27.69%.

Turning to `CNc1nc(CNC(=O)Nc2cccc(C)c2Cl)cs1`, the INHIBITION is recorded as 15.4%. In the case of `CCOCC1c2c(ncn2C)CCN1C(=O)c1cscn1` (stereo not given), the INHIBITION is 16.78%. The result for `O=C(O)c1ccccc1-n1cnc(CN2CCc3ccccc32)c1` reads -26.26%; that for `Cc1cc(C(=O)N(CC(C)C)CC(O)c2ccc(F)cc2)[nH]n1` (stereo not given), 51.96%; that for `Cc1cc(NC(=O)CN2CCCC2c2noc(C)n2)n(C(C)(C)C)n1` (stereo not given), 7.71%. The result for `CCc1nc(CN2CCCN(c3ncnc4sccc34)CC2)no1` reads 37.75%; that for `O=C(CCc1ccco1)NS(=O)(=O)Cc1ccon1`, 50.59%. The same measure for `CC(NC(=O)CCCOc1ccccc1Cl)c1ccncc1` (stereo not given): -37.84%; for `CN1CCN(C(=O)c2ccc(=O)n(C)c2)c2ccccc21`: 51.19%.

Regarding `c1ccc(CCNC2CCc3ncnn3C2)nc1` (stereo not given), the INHIBITION worked out at -56.99%.

Turning to `OCCN(Cc1nc(-c2ccc3c(c2)OCO3)no1)Cc1cccs1`, the INHIBITION came to -49.59%.

As for `CCOC(=O)N1CCN(c2nc(CCN)nc3sc(C)c(C)c23)CC1`, the INHIBITION turned out to be 17.89%. The same measure for `Oc1cccc(-c2cc(CC3(N(CC4CC4)CC4CC4)COC3)no2)c1`: -4.2%.

As to `O=C(c1cccnc1N1CCCCC1)N1CCCC(n2ccnc2)C1` (stereo not given), the INHIBITION is recorded as 3.33%. The same measure for `COc1ccc(F)cc1C(=O)N1CC(c2ccncc2)C1`: -26.81%. The result for `COc1ccc(Cc2nnc3n2N=C(C(C)(C)C)CS3)cc1` reads -13.89%. The result for `CCCc1nc(C(=O)N[C@H]2COC[C@@H]2N2CCN(C)CC2)cs1` reads -0.83%.

Regarding `O=C(Nc1cc(-c2ccccc2)on1)N1CCN(CCO)CC1`, the INHIBITION came to 45.19%. The result for `CNC(=O)[C@@H](c1ccccc1OC)N1CCC[C@H]1C(=O)N1CCC1` reads -20.89%; that for `Cc1nc(C)n(CC2CN(CCCc3ccccc3)CCO2)n1` (stereo not given), 40.72%. The same measure for `O=C([C@H]1CN(Cc2ccccc2F)C[C@H]2OCC[C@@H]12)N1CCCO1`: 13.61%; for `C=C(C)COCCNC(=O)C1CCCN1C(C)=O` (stereo not given): 45.75%; for `CCC(=O)N1CCC(Oc2ccc(C(=O)NCCN(C)C)cc2Cl)CC1`: 51.96%. The same measure for `CC(C)C(O)CNC(=O)Nc1cccc(-c2nccs2)c1` (stereo not given): -2.23%.
